Experimental data: PubChem BioAssay (Tox21)
Records with an inconclusive call do not appear. Activity calls are given as the source filed them. Unless noted, the call rests on the fitted dose curve; in most records, active means well fitted curve in the direction sought with a large enough effect in the repeat runs; inconclusive means weak or mixed curves; inactive means no such curve, though single readings can be large; an effect the other way counts as inactive or inconclusive.

Tests used:
[1] = molecular target: Retinoic acid receptor RXR-alpha (Homo sapiens) (UniProt P19793); experiment: qHTS assay to identify small molecule agonists of the RXR signaling pathway (AID 1159527; calls by dose curve; further: nearly all actives have a fitted effect of over 35% in size)
Sequence of Retinoic acid receptor RXR-alpha (Homo sapiens) (P19793 whole entry, looked up): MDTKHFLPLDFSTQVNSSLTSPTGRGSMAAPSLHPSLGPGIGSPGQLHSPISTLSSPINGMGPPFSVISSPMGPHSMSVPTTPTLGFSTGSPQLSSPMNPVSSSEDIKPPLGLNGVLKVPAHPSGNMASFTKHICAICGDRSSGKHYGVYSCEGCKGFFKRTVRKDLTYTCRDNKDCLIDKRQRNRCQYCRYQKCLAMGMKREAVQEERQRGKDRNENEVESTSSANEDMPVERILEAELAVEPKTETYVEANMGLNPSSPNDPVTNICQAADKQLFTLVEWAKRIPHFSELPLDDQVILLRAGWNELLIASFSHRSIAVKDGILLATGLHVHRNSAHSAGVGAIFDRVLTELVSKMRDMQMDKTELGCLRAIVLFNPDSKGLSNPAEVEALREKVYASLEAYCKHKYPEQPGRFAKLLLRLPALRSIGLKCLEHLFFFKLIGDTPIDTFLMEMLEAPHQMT
Procedure, shortened: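 Beta-lactamase reporter assay, agonist format. Engineered HEK 293T line, charcoal-stripped FBS at 2%, overnight (16 hr) exposure, fluorescence at 460 and 530 nm after 405 nm excitation.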

[2] = qHTS assay to identify small molecule agonists of the RXR signaling pathway - cell viability counter screen (AID 1159529);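 further: HEK 293T cells carrying an RXR-alpha UAS beta-lactamase reporter; nearly all actives have a fitted effect of over 50% in size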
Procedure, shortened: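 Same-well viability check after the LiveBLAzer FRET read: CellTiter-Glo added, luminescence measured after 30 min at room temperature. Reporter HEK 293T cells had been treated with compounds for 16 hr following a 5 hr preincubation.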

[3] = qHTS assay to identify small molecule antagonists of the retinoid acid receptor (RAR) signaling pathway - cell viability counter screen (AID 1159551); further: nearly all actives have a fitted effect of over 35% in size
Procedure, shortened: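 ATP-based viability, C3RL4 cells, 6 h at 37 C with 1 uM final retinol co-added after compound; luminescence read 30 min post CellTiter-Glo, RT.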

[4] = qHTS assay to identify small molecule antagonists of the retinoic acid receptor (RAR) signaling pathway (AID 1159552; further: nearly all actives have a fitted effect of over 50% in size)
Procedure, shortened: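 Readout: luciferase luminescence, 30 min post-reagent at RT. Setup: C3RL4 RARE reporter cells, compounds plus retinol 1 uM final, 6 hr incubation at 37 C and 5% CO2.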

[5] = qHTS assay to identify small molecule agonists of the retinoic acid receptor (RAR) signaling pathway (AID 1159553); settings: C3RL4 RARE luciferase reporter, agonist, 6 h; activation: at 73.3 µM (top of the series)
Procedure, shortened: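 Quantitative high-throughput format: the Tox21 10K library was tested on C3RL4 RARE-luciferase cells for 6 hr at 37 C and 5% CO2, with luminescence measured after a 30 min room-temperature reagent step.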

[6] = qHTS assay to identify small molecule antagonists of the estrogen related receptor (ERR) signaling pathway from Tox21 library - cell viability counter screen (AID 1224834); further: nearly all actives have a fitted effect of over 30% in size
Procedure, shortened: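 Compounds in DMSO were pinned onto ERR cells that had been incubated for 6 h, and the plates were held at 37 C for 17.5 h. CellTiter-Fluor reagent was then added and fluorescence was measured after 30 min.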

[7] = molecular target: Luciferin 4-monooxygenase (Photinus pyralis) (UniProt P08659); experiment: qHTS assay to identify small molecule inhibitors of firefly luciferase (AID 1224835); further: nearly all actives have a fitted effect of over 25% in size
Sequence of Luciferin 4-monooxygenase (Photinus pyralis) (P08659 whole entry, looked up): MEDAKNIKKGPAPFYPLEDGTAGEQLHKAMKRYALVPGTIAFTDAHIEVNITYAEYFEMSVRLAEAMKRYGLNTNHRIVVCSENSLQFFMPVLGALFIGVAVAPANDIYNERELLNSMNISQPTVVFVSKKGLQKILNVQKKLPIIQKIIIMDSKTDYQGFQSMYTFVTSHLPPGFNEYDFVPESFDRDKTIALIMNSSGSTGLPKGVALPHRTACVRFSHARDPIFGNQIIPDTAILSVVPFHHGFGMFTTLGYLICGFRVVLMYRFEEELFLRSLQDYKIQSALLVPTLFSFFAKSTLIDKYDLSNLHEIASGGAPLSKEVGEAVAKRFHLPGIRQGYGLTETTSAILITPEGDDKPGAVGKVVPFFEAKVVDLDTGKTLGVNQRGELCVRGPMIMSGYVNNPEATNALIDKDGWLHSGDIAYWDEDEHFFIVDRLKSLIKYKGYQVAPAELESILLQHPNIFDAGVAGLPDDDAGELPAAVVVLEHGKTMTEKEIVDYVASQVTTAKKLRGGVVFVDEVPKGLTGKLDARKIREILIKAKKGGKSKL
Procedure, shortened: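 Biochemical qHTS: compounds run as interplate titrations against purified firefly enzyme, with D-luciferin and ATP each at its KM concentration. Light output recorded by CCD imaging.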

[8] = qHTS assay to identify small molecule agonists of the constitutive androstane receptor (CAR) signaling pathway - cell viability counter screen (AID 1224836); further: nearly all actives have a fitted effect of over 45% in size
Procedure, shortened: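 Compound titrations (15 concentrations) went onto HepG2-CYP2B6-hCAR cells 4 h after seeding, alongside PK11195 at a final 0.75 uM; a 23 h, 37 C/5% CO2 incubation preceded CellTiter-Fluor viability measurement.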

[9] = qHTS assay to identify small molecule antagonists of the constitutive androstane receptor (CAR) signaling pathway - cell viability counter screen (AID 1224837); further: nearly all actives have a fitted effect of over 45% in size
Procedure, shortened: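 Cells are seeded, rested 4 hr at 37 C/5% CO2, dosed with compound (15-point series) and 50 nM CITCO, incubated a further 23 hr, and then CellTiter-Fluor reagent is added before fluorescence is read. The line is HepG2 with stable hCAR and CYP2B6-2.2kb.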

[10] = qHTS assay to identify small molecule antagonists of the estrogen related receptor signaling pathway with the pleiotropic PPARgamma coactivator (PGC) from Tox21 10K library - cell viability counter screen (AID 1224840; active means well fitted cell-killing curve with a large enough effect in the repeat runs, not every such curve was filed as active; further: nearly all actives have a fitted effect of over 40% in size)
Procedure, shortened: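 Cell viability is measured by CellTiter-Fluor fluorescence in PGC/ERR cells that receive compounds after a 6-hour attachment period and are then incubated 17.5 hours at 37 C.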

[11] = molecular target: Thyrotropin receptor (Homo sapiens) (UniProt P16473); experiment: qHTS assay to identify small molecule agonists of the thyroid stimulating hormone receptor (TSHR) signaling pathway (AID 1224843; calls by dose curve; further: nearly all actives have a fitted effect of over 45% in size)
Sequence of Thyrotropin receptor (Homo sapiens) (P16473 whole entry, looked up): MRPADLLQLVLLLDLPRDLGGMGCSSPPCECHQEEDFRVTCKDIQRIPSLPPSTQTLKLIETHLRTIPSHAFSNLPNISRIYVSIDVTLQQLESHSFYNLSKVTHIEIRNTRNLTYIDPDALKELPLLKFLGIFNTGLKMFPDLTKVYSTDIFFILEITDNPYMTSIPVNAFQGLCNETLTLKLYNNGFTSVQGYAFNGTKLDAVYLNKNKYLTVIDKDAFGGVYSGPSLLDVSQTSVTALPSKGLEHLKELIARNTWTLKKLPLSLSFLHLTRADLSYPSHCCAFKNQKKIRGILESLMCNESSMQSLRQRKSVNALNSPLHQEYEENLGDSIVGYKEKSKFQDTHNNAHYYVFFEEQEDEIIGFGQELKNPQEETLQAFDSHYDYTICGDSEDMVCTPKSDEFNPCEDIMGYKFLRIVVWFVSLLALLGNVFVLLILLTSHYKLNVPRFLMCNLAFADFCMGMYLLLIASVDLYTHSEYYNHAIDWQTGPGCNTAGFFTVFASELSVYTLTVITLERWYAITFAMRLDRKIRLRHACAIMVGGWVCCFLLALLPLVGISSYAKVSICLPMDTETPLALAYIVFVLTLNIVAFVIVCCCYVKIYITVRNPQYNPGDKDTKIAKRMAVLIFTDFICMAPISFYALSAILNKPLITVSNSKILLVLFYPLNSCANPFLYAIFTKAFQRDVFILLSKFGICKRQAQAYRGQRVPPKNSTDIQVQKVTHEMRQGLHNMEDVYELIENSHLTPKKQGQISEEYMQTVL
Procedure, shortened: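 HEK293/TSHR, 800 cells/well; cpd 30 min RT; add cAMP-d2 + anti-cAMP-cryptate, 1 h RT; fluorescence read on plate reader. 15-pt titration, n=3.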

[12] = qHTS assay to identify small molecule agonists of the hypoxia (HIF-1) signaling pathway - cell viability counter screen (AID 1224844; calls by dose curve; further: nearly all actives have a fitted effect of over 50% in size)
Procedure, shortened: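 Viability counter screen: HRE-bla ME-180 cells plated 5 hrs before compound addition, treated 17 hrs at 37C and 5% CO2, then CellTiter-Glo added after the FRET reporter read; luminescence after 30 min.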

[13] = qHTS assay to identify small molecule agonists of H2AX (AID 1224845; active means well fitted activation curve with a large enough effect in the signal ratio in the repeat runs, not every such curve was filed as active; the % refers to the signal ratio)
Procedure, shortened: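 Wild-type CHO-K1 cells, plated overnight, exposed 3hr at 37C to 15 concentrations (0.76% DMSO final). Lysed, then HTRF anti-pH2AX (S139) cryptate and anti-H2AX-d2 antibodies, 24 hr room temperature; 665/620 nm emission read.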

[14] = qHTS assay to identify small molecule agonists of the hypoxia (HIF-1) signaling pathway (AID 1224846; active means well fitted activation curve with a large enough effect in the signal ratio in the repeat runs, not every such curve was filed as active; the % refers to the signal ratio)
Procedure, shortened: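 Agonist mode reporter screen. ME-180 cells stably expressing bla under HRE control received test compounds in DMSO for 17 hrs (37C, 5% CO2), and beta-lactamase activity was then detected with the CCF4-AM FRET substrate.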

[15] = qHTS assay to identify small molecule agonists of H2AX - cell viability counter screen (AID 1224847; calls by dose curve; further: top concentration of the series differs between compounds; nearly all actives have a fitted effect of over 30% in size)
Procedure, shortened: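 Read-out: CellTiter-Glo luminescence, 30 min RT. Cells: wild-type CHO-K1, 1000/well, 10% FBS, plated overnight at 37C. Treatment: 15 concentrations, 3 hr, 37C, 0.76% DMSO.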

[16] = molecular target: Nuclear receptor subfamily 1 group I member 3 (Homo sapiens) (UniProt Q14994); experiment: qHTS assay to identify small molecule antagonists of the constitutive androstane receptor (CAR) signaling pathway (AID 1224838);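 further: HepG2 cells stably expressing hCAR with CYP2B6 luciferase reporter stimulated by CITCO; nearly all actives have a fitted effect of over 40% in size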
Sequence of Nuclear receptor subfamily 1 group I member 3 (Homo sapiens) (Q14994 whole entry, looked up): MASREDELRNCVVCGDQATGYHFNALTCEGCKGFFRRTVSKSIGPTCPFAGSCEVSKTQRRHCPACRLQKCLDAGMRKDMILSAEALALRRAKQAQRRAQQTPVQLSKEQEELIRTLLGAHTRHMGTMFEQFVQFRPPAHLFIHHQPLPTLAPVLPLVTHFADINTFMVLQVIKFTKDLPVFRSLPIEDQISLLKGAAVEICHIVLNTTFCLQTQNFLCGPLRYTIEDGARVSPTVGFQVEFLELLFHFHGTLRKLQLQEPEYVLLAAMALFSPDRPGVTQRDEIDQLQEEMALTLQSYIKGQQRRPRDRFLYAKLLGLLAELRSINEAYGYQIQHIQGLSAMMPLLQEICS
Procedure, shortened: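 Luminescence from a CYP2B6-2.2kb promoter reporter in hCAR-expressing HepG2 cells reflects CAR signaling. Cells received compounds at 15 concentrations and 50 nM CITCO (final), then incubated 24 h at 37 C/5% CO2.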

[17] = molecular target: Nuclear receptor subfamily 1 group I member 3 (Homo sapiens) (UniProt Q14994); experiment: qHTS assay to identify small molecule agonists of the constitutive androstane receptor (CAR) signaling pathway (AID 1224839);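 further: HepG2 cells stably carrying human CAR and a CYP2B6 luciferase reporter; nearly all actives have a fitted effect of over 15% in size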
Procedure, shortened: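 In this screen, CAR-driven CYP2B6 promoter activity is measured by luminescence in HepG2-CYP2B6-hCAR cells after 24 h with test compounds and 0.75 uM PK11195 (final concentration).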

[18] = qHTS assay to identify small molecule agonists of the estrogen related receptor signaling pathway with the pleiotropic PPARgamma coactivator (PGC) from Tox21 10K library (AID 1224842); further: nearly all actives have a fitted effect of over 15% in size
Procedure, shortened: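 PGC/ERR reporter cell line, 2,000 cells per well, incubated 6 h at 37 C before 23 nL compound in DMSO was added. After 18 h at 37 C, One-Glo luminescence read following 30 min at room temperature.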

[19] = qHTS assay to identify small molecule antagonists of the estrogen related receptor (ERR) signaling pathway from Tox21 library (AID 1224848); further: nearly all actives have a fitted effect of over 50% in size
Procedure, shortened: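 Compounds dissolved in DMSO are pin-transferred onto ERR reporter cells (2,000 per well) that have settled for 6 h at 37 C. Plates then incubate 18 h at 37 C before ONE-Glo luciferase reagent and a luminescence read 30 min later.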

[20] = qHTS assay to identify small molecule antagonists of the estrogen related receptor signaling pathway with the pleiotropic PPARgamma coactivator (PGC) from Tox21 10K library (AID 1224841; call rule not given here)
Procedure, shortened: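 Cells stably carrying the PGC/ERR reporter, seeded at 2,000 per well, received pin-transferred compounds 6 h post-plating. Exposure lasted 18 h at 37 C. Signal: One-Glo luminescence.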

Measured: Potency

Cc1nc([N+](=O)[O-])cn1-c1ccc([N+](=O)[O-])cc1
not listed: [16] | [17] | [18] | [19] | [20]
inactive: all other assays above

C1=C\CC/C=C\CC/1
not listed: [11] | [18] | [19] | [20]
inactive: all other assays above

NS(=O)(=O)c1ccc(Cl)c(S(N)(=O)=O)c1
not listed: [15] | [16] | [17] | [18] | [19] | [20]
inactive: all other assays above

O=c1[nH]c(=O)c2ccccc2o1
not listed: [16] | [17] | [20]
inactive: all other assays above

CC(C)=CC(C)(C)C
not listed: [16] | [17] | [18] | [19] | [20]
inactive: all other assays above

CC(=O)OC[C@H]1O[C@@H](OC(C)=O)[C@H](OC(C)=O)[C@@H]1OC(C)=O
not listed: [16] | [20]
inactive: all other assays above

CC(=O)/C=C/c1ccco1
not listed: [16] | [17] | [20]
inactive: all other assays above

c1ccccc1
not listed: [15] | [16] | [17]
inactive: all other assays above
